IL1B secr inh = inflammasome signaling inhibition, IL-1 beta readout | THP-1 LPS/ATP IL-1B secretion, AlphaLISA, 16 h; active compounds read low | activity change, % at 57.5 µM | actives 4.7% (n = 360,000) | AID 743279; in the data active = activity change below about -50%; inconclusive = mostly about -30% to -49%
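THP-1 cells pretreated 1 hr with compounds (up to 57.5 uM final), then stimulated with LPS (250 ng/mL final) plus ATP (1.25 mM final); secreted IL-1B measured by AlphaLISA after 16 hr, decreased signal indicating inhibition.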
ATXN2 expr inh = ATXN2 expression inhibition. HEK-293 ATXN2-luciferase reporter, luminescence, 24 h. Potency, µM (top dose mostly 57 µM), most hits filed as inhibitors. actives 0.72% (n = 360,000). AID 1745845; also: nearly all actives have a fitted effect of over 55% in size
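qHTS (up to 57 uM final) was run with 24 h compound exposure of reporter cells at 37 °C. Each well was multiplexed: SteadyGlo luminescence measured ATXN2-luciferase expression after a fluorogenic Gly-Phe-AFC viability readout (25 uM final).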
S2 tox = viability counter-screen for ATXN expression inhibitors; AID 651635; Potency, µM (series often up to 56.7 µM), actives largely listed as cytotoxic; S2 cells (HEK-293 line with an ATXN2-luciferase reporter) viability, CellTiter-Fluor protease fluorescence, 24 h; actives 0.49% (n = 400,000); also: nearly all actives have a fitted effect of over 40% in size
HepG2 viability = HepG2 cytotoxicity, counter-screen for TGF-b inhibitors; HepG2 CAGA-GFP viability, ATP luminescence, 18 h; Potency, µM (top dose mostly 46.1 µM), actives largely listed as cytotoxic; actives 0.76% (n = 410,000); AID 588856
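CellTiter-Glo luminescence gave cytotoxicity after 18 hours at 37 degrees C. The cells were HepG2 CAGA-GFP in 1% FBS DMEM, stimulated with 500 pg/mL TGF-beta after compound addition. %Activity was normalised to no-cell wells (complete cell-killing) and DMSO (no toxicity), and curves were fitted and classified.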
TGFb inhibitor = TGF-b pathway inhibition; HepG2 CAGA-GFP TGF-b/SMAD3 reporter, GFP fluorescence, 18 h; TGF-beta stimulated, 500 pg/mL final; Potency, µM (top dose mostly 46.1 µM), hits mostly inhibitors; actives 1.2% (n = 410,000); also: nearly all actives have a fitted effect of over 65% in size
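HEPG2 CAGA-GFP cells (1000/well, DMEM with 1% FBS) were pre-incubated 2 h at 37 degrees C, given compound by pin tool, then stimulated with TGF-beta at 500 pg/mL final for 18 h before per-cell GFP fluorescence imaging.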
Large screens that a line does not name were inactive. Compounds with a hit are over-represented: about 5.7% of the library has one in this group of screens. Unless noted, calls follow the shape of the dose curve; as a rule, active = well fitted curve in the direction sought with a large enough effect; inconclusive = small, poorly fitted or top-dose-only effect, or another doubt; inactive = no such curve, though single readings can be large; an effect the other way counts as inactive or inconclusive.

Cc1ccc(NC(=O)C2C3C=CC4(O3)C2C(=O)N(CCCN2CCOCC2)C4C(=O)NC2CCCCC2)cc1Cl (stereo unspecified)	none
Cc1ccc(C)c(N2CCN(C(=O)C3CCN(c4nc(-c5ccc(C(C)C)cc5)no4)CC3)CC2)c1	none (no result: IL1B secr inh, ATXN2 expr inh, S2 tox)
CCc1nc2ccc(C(=O)N3CCN(c4ccccc4)CC3)cn2c1N(C)CCC(C)C	TGFb inhibitor 13µM
CCOc1ccccc1CNC(=O)C1CCN(Cc2cc3ccccc3n2Cc2ccccc2)CC1	none (no result: IL1B secr inh)
COc1ccc(-c2c(-c3ccc(OC)c(C)c3O)n[nH]c2C)cc1	IL1B secr inh inconclusive, ATXN2 expr inh inconclusive, TGFb inhibitor 14.1µM (no result: S2 tox)
Cc1cccc2c(N3CCCC3)nc(CNS(=O)(=O)c3ccc4ccccc4c3)nc12	none (no result: IL1B secr inh, ATXN2 expr inh, HepG2 viability, TGFb inhibitor)
CCC(=O)N1CCN(c2ccc(Cl)cc2NC(=O)c2ccc3c(c2)OCCO3)CC1	none
CC(=O)Nc1ccc(-c2ccnc3c2CC(C)(C(=O)Nc2ccc(C(C)C)cc2)O3)cc1 (stereo unspecified)	IL1B secr inh -84, ATXN2 expr inh inconclusive, S2 tox inconclusive, TGFb inhibitor inconclusive
C(=C\c1ccc2ccccc2n1)/c1cccnc1	none (no result: IL1B secr inh, ATXN2 expr inh, S2 tox)
N#C/C(=C(/O)CCl)c1nc2ccccc2[nH]1	IL1B secr inh -95, ATXN2 expr inh inconclusive, S2 tox inconclusive, TGFb inhibitor 10µM
Cc1cc(C)cc(C(=O)NCCn2cc(C(=O)N3CCSCC3)nn2)c1	none (no result: IL1B secr inh, ATXN2 expr inh, HepG2 viability, TGFb inhibitor)
CCc1ccc(/C=C2\SC(=S)N(CCCC(=O)Nc3ccccc3C(=O)O)C2=O)cc1	none
Cc1nc2nc(NCc3ccc(Cl)cc3)[nH]n2c(=O)c1Cc1ccccc1	none (no result: IL1B secr inh)
Cc1ccccc1OCCCSc1nc2ccccc2[nH]1	IL1B secr inh -81.3, S2 tox inconclusive, TGFb inhibitor inconclusive
COc1ccc(C(=O)Nc2nc3ccccc3s2)cc1OC	IL1B secr inh -87.5
CC(C)N(C(=O)[C@H]1C[C@H](CC(=O)NCc2cccc(C(F)(F)F)c2)C(=O)N2CCc3c([nH]c4ccc(Cl)cc34)[C@]12C)C(C)C	IL1B secr inh -60
Cc1ccc(OCCCCn2c(CO)nc3ccccc32)cc1	IL1B secr inh -52
O=C(CS(=O)(=O)c1ccccc1)Nc1nc(-c2ccc(F)cc2)cs1	TGFb inhibitor inconclusive (no result: ATXN2 expr inh)
O=C(CCCN1C(=O)/C(=C/c2ccccc2Cl)SC1=S)NNC(=O)c1ccccc1Cl	ATXN2 expr inh inconclusive
COc1cc(NC(=O)c2ccc(C)cc2C)ccc1NC(=O)c1cccs1	IL1B secr inh -63.0
Cc1onc(-c2ccccc2)c1C(=O)Nc1nc(-c2ccc(F)c(F)c2)cs1	TGFb inhibitor inconclusive
Cc1c(N2C(=O)/C(=C\C3CC=CCC3)SC2=S)c(=O)n(-c2ccccc2)n1C (stereo unspecified)	IL1B secr inh -101, S2 tox inconclusive
CC1CCCC(NC(=O)COC(=O)c2ccc([N+](=O)[O-])o2)C1C (stereo unspecified)	HepG2 viability 3.16µM
CCC(=O)N1CCc2cc(CNS(=O)(=O)c3ccc(C(C)C)cc3)ccc21	S2 tox inconclusive, TGFb inhibitor inconclusive (no result: IL1B secr inh)
CC1=CC(C)(C)n2c(O)c(N=N)c3cc(C)cc1c32	IL1B secr inh -60, S2 tox inconclusive, TGFb inhibitor inconclusive
CC(C)CCn1c(N)c(S(=O)(=O)c2cccs2)c2nc3ccccc3nc21	IL1B secr inh -88, ATXN2 expr inh 18µM, S2 tox inconclusive, TGFb inhibitor 16µM
Cc1ccc(C(=O)n2nc(C)c(S(=O)(=O)N3CCCCCC3)c2C)cc1	none (no result: IL1B secr inh)
CCOc1ccc2nc(NC(=O)C3CCCN(S(=O)(=O)c4cccs4)C3)sc2c1 (stereo unspecified)	IL1B secr inh -58
COc1ccc(/C=C/C(=O)c2ccc(OC)cc2OC)c(OC)c1	IL1B secr inh -58
CC(=O)N1CCN(c2nc(-c3cccs3)nc3ccccc23)CC1	IL1B secr inh -86
COc1ccc(-c2nc3nc(C)cc(Nc4ccc(C(C)=O)cc4)n3n2)cc1	S2 tox inconclusive, TGFb inhibitor inconclusive (no result: IL1B secr inh)
